In the supplement of paper PMC10849652:
The full data set covers some 8,800 targets. This sample favours those with a hit. About 0.5% of all pairs of compound and target were hits.

Key:
Assay in all cases: log2 fold change, soluble protein after heating vs DMSO (PISA); higher = thermal stabilisation; K562 lysate, 10 uM; active = over 0.2 and 3.5 SD of the protein, either way, in both replicates (recomputed)
vemurafenib = compound: CCCS(=O)(=O)Nc1ccc(F)c(C(=O)c2c[nH]c3ncc(-c4ccc(Cl)cc4)cc23)c1F [vemurafenib]
In short: (§1)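 Values give the log-two fold change in thermal stability against solvent controls, from duplicates. Crude K562 extract at 1 mg/mL protein, made by dounce homogenisation in PBS pH 7.4 with 1 mM MgCl2, was treated with 10 μM compound for 30 min. After 3 min heating across 48°C-58°C, aliquots were pooled, adjusted to 0.5% NP-40 at 4°C and centrifuged at 21,000xg for 90 min. The supernatant was measured by TMTpro 16plex LC-MS/MS with channel sums equalised.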

[1] = compound: CCCS(=O)(=O)Nc1ccc(F)c(C(=O)c2c[nH]c3ncc(Cl)cc23)c1F
In short: as §1

[2] = compound: CC[C@@H]1C(=O)N(C)c2cnc(Nc3ccc(C(=O)NC4CCN(C)CC4)cc3OC)nc2N1C1CCCC1
In short: as §1

volasertib = compound: CC[C@@H]1C(=O)N(C)c2cnc(Nc3ccc(C(=O)N[C@H]4CC[C@H](N5CCN(CC6CC6)CC5)CC4)cc3OC)nc2N1C(C)C [volasertib]
In short: as §1

[3] = compound: CCn1c(C(=O)N(C2CC2)C2CC2)cc2c3c(ncn3C)c(Nc3cc(C)n(C)n3)nc21
In short: as §1

[4] = compound: CCn1cc(-c2ccnc3[nH]c(-c4cccc(CN(C)C)c4)cc23)c(-c2ccc(NC(=O)N(C)C)cc2)n1
In short: as §1

[5] = compound: CN1CCC(CNc2ccc3ncc(-c4cccc(OC(F)(F)F)c4)n3n2)CC1
In short: as §1

saracatinib = compound: CN1CCN(CCOc2cc(OC3CCOCC3)c3c(Nc4c(Cl)ccc5c4OCO5)ncnc3c2)CC1 [saracatinib]
In short: as §1

sotrastaurin = compound: CN1CCN(c2nc(C3=C(c4c[nH]c5ccccc45)C(=O)NC3=O)c3ccccc3n2)CC1 [sotrastaurin]
In short: as §1

barasertib = compound: CCN(CCCOc1ccc2c(Nc3cc(CC(=O)Nc4cccc(F)c4)[nH]n3)ncnc2c1)CCOP(=O)(O)O [barasertib]
In short: as §1

Measured: log2 fold change

KIF3C (UniProt O14782)
inactive: vemurafenib 0.565 | [1] -0.213 | [2] -0.296 | volasertib 0.186 | [3] 0.018 | [4] -0.138 | [5] -0.037 | saracatinib 0.02 | sotrastaurin -0.022

KMT2A isoform 3 (UniProt Q03164)
inactive: vemurafenib 0.044 | [1] -0.033 | barasertib 0.042 | [2] -0.035 | volasertib -0.054 | [3] -0.058 | [4] -0.093 | [5] -0.01 | saracatinib -0.069 | sotrastaurin 0.034

MRPL28 (UniProt Q13084)
active: [4] 0.411
inactive: vemurafenib 0.005 | [1] 0.009 | barasertib 0.053 | [2] -0.06 | volasertib 0.019 | [3] 0.024 | [5] -0.356 | saracatinib -0.016 | sotrastaurin 0.055

MED8 isoform 2 (UniProt Q96G25)
inactive: vemurafenib -0.022 | [1] 0.018 | barasertib 0.081 | [2] -0.051 | volasertib -0.003 | [3] 0.013 | [4] 0.214 | [5] -0.092 | saracatinib -0.002 | sotrastaurin 0.091

KLHL12 isoform 2 (UniProt Q53G59)
active: barasertib -0.413
inactive: vemurafenib 0.038 | [1] 0.061 | volasertib -0.045 | [3] 0.118 | saracatinib 0.064 | sotrastaurin -0.045

MAP4 isoform 5 (UniProt P27816)
UniProt P27816, sequence (P27816 whole entry, looked up): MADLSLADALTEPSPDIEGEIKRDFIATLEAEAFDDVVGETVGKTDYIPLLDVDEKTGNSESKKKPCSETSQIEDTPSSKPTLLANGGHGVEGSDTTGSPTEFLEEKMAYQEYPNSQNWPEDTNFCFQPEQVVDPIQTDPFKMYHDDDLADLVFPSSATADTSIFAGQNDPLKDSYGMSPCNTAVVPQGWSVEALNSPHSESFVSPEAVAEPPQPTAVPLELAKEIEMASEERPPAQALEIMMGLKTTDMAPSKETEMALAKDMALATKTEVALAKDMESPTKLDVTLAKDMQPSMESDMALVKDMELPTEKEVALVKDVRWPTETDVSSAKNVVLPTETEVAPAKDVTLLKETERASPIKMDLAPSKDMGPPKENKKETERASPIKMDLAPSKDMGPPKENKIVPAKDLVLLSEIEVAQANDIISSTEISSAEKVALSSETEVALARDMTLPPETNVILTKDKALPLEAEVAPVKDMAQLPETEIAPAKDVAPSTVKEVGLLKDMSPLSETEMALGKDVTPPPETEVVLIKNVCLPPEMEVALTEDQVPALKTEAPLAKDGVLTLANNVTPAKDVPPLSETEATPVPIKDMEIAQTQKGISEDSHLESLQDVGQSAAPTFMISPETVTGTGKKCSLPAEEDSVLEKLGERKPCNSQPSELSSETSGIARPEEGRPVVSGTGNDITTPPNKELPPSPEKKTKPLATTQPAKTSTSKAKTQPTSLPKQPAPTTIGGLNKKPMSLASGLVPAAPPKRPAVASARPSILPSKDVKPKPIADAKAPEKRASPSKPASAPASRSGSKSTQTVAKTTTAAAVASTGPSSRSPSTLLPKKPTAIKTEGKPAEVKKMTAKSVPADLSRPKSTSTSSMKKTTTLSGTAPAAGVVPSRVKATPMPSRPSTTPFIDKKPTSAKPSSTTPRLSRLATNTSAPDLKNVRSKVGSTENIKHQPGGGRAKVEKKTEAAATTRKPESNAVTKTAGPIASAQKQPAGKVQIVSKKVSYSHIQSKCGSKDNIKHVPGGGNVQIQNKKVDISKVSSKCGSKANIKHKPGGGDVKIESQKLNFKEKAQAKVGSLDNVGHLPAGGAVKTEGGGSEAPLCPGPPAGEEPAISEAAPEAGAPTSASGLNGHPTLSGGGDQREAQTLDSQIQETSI
inactive: vemurafenib -0.019 | [1] -0.035 | barasertib -0.038 | [2] 0.069 | volasertib 0.044 | [3] -0.266 | saracatinib 0.041 | sotrastaurin -0.04

MLLT11 (UniProt Q13015)
inactive: vemurafenib -0.054 | [1] -0.048 | barasertib 0.143 | [2] -0.199 | volasertib 0.1 | [3] 0.05 | [4] -0.01 | [5] -0.049 | saracatinib 0.118 | sotrastaurin -0.04

LRRIQ1 (UniProt Q96JM4)
inactive: vemurafenib -0.023 | [1] 0.02 | volasertib 0.015 | [3] -0.015 | sotrastaurin 0.027

MCUB (UniProt Q9NWR8)
UniProt Q9NWR8, sequence (Q9NWR8 whole entry, looked up): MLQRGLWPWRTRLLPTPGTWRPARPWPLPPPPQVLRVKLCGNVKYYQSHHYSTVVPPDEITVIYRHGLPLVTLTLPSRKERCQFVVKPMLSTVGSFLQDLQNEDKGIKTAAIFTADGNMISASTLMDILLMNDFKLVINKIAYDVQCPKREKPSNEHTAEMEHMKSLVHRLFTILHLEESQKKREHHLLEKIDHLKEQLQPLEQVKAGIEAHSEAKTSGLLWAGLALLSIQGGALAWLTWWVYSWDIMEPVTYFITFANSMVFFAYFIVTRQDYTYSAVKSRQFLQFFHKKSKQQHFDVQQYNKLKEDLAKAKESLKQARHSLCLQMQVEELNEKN
inactive: [1] -0.175 | barasertib 0.156 | volasertib -0.041 | [3] -0.222 | [4] 0 | [5] -0.054 | saracatinib -0.096 | sotrastaurin -0.008

MARF1 (UniProt Q9Y4F3)
inactive: vemurafenib -0.093 | barasertib 0.051 | [2] -0.059 | [3] 0.007 | [4] -0.027 | [5] -0.059 | saracatinib 0.027 | sotrastaurin 0

MBTPS1 (UniProt Q14703)
inactive: vemurafenib 0.247 | barasertib 0.199 | [2] 0.034 | [3] 0.003 | [4] 0.211 | [5] -0.185 | saracatinib -0.031 | sotrastaurin -0.014

MOCS3 (UniProt O95396)
inactive: vemurafenib -0.12 | barasertib -0.018 | [2] -0.038 | [3] 0.037 | [4] -0.273 | [5] 0.264 | saracatinib 0.06 | sotrastaurin 0.11

LEPROT (UniProt O15243)
UniProt O15243, sequence (O15243 whole entry, looked up): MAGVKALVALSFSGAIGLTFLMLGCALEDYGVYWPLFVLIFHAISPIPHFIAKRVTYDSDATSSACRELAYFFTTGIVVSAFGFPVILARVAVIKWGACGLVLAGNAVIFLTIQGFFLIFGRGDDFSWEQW
inactive: [1] 0.112 | barasertib 0.042 | [2] 0.144 | volasertib 0.102 | [3] -0.086 | [4] -0.043 | [5] -0.02 | sotrastaurin -0.009

MEGF8 (UniProt Q7Z7M0)
inactive: barasertib 0.049 | [2] 0.076 | [3] -0.048 | [4] 0.124 | [5] 0.028 | saracatinib 0.283 | sotrastaurin -0.003

LYN isoform 2 (UniProt P07948)
inactive: [2] -0.077 | [3] -0.075 | [4] -0.031 | [5] 0.024 | saracatinib 0.353 | sotrastaurin 0.074

MAPKAP1 (UniProt Q9BPZ7)
inactive: [2] 0.031 | [3] 0.005 | saracatinib 0.057 | sotrastaurin -0.045

METTL21A (UniProt Q8WXB1)
UniProt Q8WXB1, sequence (Q8WXB1 whole entry, looked up): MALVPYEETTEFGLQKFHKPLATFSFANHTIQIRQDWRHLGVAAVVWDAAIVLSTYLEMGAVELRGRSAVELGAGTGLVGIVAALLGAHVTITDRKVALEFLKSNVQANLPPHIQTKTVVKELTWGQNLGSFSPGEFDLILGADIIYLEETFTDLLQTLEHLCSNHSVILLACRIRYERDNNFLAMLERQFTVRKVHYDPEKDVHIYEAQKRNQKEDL
active: saracatinib 0.263
inactive: [1] 0.04 | barasertib 0.062 | volasertib -0.034 | [3] -0.054 | [4] -0.011 | [5] 0.049 | sotrastaurin 0.04

MRPL22 (UniProt Q9NWU5)
inactive: [1] 0.001 | volasertib -0.002 | [3] -0.069 | [4] -0.006 | [5] -0.045 | sotrastaurin -0.013

MRPL27 (UniProt Q9P0M9)
active: [4] 0.926
inactive: [1] -0.051 | barasertib -0.01 | [2] 0.076 | volasertib 0.017 | [3] -0.006 | [5] -0.218 | saracatinib 0.009 | sotrastaurin 0.05

KRI1 (UniProt Q8N9T8)
inactive: vemurafenib -0.079 | barasertib -0.03 | [2] 0.005 | [3] 0.021 | [4] -0.005 | [5] -0.014 | saracatinib 0 | sotrastaurin 0.008

MAP4K4 isoform 6 (UniProt O95819)
inactive: [1] 0.073 | barasertib 0.06 | [2] 0.06 | volasertib -0.04 | [3] -0.025 | saracatinib 0.006

MAPK7 (UniProt Q13164)
inactive: [1] 0.024 | [2] 0.072 | volasertib -0.056 | [4] -0.084 | [5] -0.101 | sotrastaurin -0.031

KIF2A isoform 2 (UniProt O00139)
inactive: [4] 0.129 | [5] 0.316

KRAS isoform 2 (UniProt P01116)
inactive: [1] 0.019 | [2] 0.156 | volasertib -0.125 | [3] 0.077 | saracatinib -0.06 | sotrastaurin -0.013

KIF21A (UniProt H0YI78)
inactive: [1] 0.017 | barasertib -0.198 | volasertib -0.008 | saracatinib -0.151

MED25 isoform 3 (UniProt Q71SY5)
inactive: [1] 0.018 | barasertib 0.034 | volasertib -0.032 | [3] -0.046 | [4] 0.013 | [5] -0.056 | saracatinib 0.032 | sotrastaurin 0.083
active: [2] -0.256

MED28 (UniProt Q9H204)
inactive: [1] -0.004 | volasertib 0.096 | [3] 0.053 | [4] -0.063 | [5] 0.322 | saracatinib -0.032 | sotrastaurin -0.028

MRPL30 isoform 2 (UniProt Q8TCC3)
inactive: [1] 0.002 | barasertib 0.002 | [2] -0.068 | volasertib -0.013 | [3] -0.027 | saracatinib 0.01 | sotrastaurin 0.016
active: [4] 0.563 | [5] -0.434

KIFC3 isoform 6 (UniProt Q9BVG8)
inactive: vemurafenib 0.052 | barasertib 0.025 | [2] 0.409 | [4] 0.284 | [5] 0.256 | saracatinib 0.005 | sotrastaurin 0.028

KLC1 isoform 10 (UniProt Q07866)
inactive: barasertib 0.238 | [2] 0.152

KMT2B (UniProt Q9UMN6)
inactive: [2] -0.1 | saracatinib 0.081 | sotrastaurin -0.206

MAN2B2 (UniProt Q9Y2E5)
UniProt Q9Y2E5, sequence (Q9Y2E5 whole entry, looked up): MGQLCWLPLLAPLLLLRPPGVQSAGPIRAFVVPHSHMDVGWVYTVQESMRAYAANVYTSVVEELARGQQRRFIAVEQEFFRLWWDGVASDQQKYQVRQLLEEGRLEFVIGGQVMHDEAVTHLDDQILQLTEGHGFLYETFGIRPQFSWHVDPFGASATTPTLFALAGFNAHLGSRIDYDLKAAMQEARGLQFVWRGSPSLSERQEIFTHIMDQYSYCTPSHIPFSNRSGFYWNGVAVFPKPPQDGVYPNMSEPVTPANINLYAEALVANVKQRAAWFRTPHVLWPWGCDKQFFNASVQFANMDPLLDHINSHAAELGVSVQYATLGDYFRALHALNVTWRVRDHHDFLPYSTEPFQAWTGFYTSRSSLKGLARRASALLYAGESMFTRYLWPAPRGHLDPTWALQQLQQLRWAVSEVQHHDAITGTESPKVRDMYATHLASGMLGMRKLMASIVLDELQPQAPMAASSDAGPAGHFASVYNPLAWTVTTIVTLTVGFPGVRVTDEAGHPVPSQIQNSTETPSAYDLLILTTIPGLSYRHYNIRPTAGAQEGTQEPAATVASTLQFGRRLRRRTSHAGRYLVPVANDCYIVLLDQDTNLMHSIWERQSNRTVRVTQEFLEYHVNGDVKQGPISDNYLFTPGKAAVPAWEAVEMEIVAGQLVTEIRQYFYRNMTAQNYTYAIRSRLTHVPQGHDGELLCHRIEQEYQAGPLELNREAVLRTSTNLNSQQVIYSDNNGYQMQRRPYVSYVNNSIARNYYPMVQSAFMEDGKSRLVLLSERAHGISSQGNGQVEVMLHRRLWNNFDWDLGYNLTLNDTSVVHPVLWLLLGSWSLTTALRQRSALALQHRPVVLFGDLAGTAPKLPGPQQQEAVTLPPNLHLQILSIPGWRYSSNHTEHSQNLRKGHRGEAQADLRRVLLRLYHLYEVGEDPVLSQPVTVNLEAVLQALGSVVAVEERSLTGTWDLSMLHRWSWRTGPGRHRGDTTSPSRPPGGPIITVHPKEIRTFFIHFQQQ
inactive: [1] -0.028 | barasertib -0.047 | [2] -0.013 | volasertib -0.006 | [3] -0.022 | saracatinib -0.053 | sotrastaurin -0.024
active: [4] 0.648 | [5] -0.649

MME (UniProt P08473)
inactive: [1] -0.092 | barasertib -0.084 | volasertib 0.001 | [3] 0.075 | [4] -0.044 | [5] 0.009 | saracatinib -0.114 | sotrastaurin 0.016

MEX3A (UniProt A1L020)
UniProt A1L020, sequence (A1L020 whole entry, looked up): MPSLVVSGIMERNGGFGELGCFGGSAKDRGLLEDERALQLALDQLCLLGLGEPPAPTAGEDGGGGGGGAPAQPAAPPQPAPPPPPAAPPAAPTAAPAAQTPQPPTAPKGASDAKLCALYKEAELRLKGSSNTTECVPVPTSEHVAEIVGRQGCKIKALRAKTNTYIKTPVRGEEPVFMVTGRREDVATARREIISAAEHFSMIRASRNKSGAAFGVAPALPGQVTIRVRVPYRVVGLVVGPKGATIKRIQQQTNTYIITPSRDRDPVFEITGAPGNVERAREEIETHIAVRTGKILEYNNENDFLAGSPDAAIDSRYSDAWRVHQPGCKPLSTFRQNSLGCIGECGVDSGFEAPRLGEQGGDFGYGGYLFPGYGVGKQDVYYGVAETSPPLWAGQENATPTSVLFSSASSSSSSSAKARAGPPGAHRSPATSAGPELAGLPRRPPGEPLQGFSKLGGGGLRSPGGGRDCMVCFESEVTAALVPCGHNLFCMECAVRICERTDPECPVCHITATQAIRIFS
inactive: vemurafenib -0.094 | [3] 0.191 | saracatinib 0.055

MPDZ (UniProt O75970)
inactive: vemurafenib 0.059 | [1] 0.03 | [2] 0 | volasertib -0.026 | [3] -0.115 | [4] 0.129 | [5] -0.017 | saracatinib 0.088 | sotrastaurin 0.209

MAP3K6 (UniProt O95382)
inactive: vemurafenib -0.006 | [2] 0.164

MRC2 (UniProt Q9UBG0)
inactive: [2] 0.205 | [4] 0.053 | [5] 0.124 | saracatinib 0.301 | sotrastaurin -0.054

MAP3K4 isoform 2 (UniProt Q9Y6R4)
inactive: sotrastaurin -0.004

MAPK12 (UniProt P53778)
UniProt P53778, sequence (P53778 whole entry, looked up): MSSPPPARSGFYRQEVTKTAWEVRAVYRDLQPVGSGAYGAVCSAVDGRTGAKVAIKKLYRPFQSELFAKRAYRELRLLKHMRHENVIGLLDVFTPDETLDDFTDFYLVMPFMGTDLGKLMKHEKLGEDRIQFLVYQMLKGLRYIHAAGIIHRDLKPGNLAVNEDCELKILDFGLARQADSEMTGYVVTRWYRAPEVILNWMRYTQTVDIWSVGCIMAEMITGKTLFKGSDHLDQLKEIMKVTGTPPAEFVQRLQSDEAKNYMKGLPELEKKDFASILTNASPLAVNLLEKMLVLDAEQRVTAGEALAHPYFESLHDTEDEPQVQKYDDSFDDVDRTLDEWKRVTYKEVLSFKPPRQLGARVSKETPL
inactive: vemurafenib 0.084 | barasertib -0.033 | [2] 0.105 | [3] -0.029 | [5] -0.169 | saracatinib 0.023
active: [4] 0.974

KIF18B (UniProt Q86Y91)
UniProt Q86Y91, sequence (Q86Y91 whole entry, looked up): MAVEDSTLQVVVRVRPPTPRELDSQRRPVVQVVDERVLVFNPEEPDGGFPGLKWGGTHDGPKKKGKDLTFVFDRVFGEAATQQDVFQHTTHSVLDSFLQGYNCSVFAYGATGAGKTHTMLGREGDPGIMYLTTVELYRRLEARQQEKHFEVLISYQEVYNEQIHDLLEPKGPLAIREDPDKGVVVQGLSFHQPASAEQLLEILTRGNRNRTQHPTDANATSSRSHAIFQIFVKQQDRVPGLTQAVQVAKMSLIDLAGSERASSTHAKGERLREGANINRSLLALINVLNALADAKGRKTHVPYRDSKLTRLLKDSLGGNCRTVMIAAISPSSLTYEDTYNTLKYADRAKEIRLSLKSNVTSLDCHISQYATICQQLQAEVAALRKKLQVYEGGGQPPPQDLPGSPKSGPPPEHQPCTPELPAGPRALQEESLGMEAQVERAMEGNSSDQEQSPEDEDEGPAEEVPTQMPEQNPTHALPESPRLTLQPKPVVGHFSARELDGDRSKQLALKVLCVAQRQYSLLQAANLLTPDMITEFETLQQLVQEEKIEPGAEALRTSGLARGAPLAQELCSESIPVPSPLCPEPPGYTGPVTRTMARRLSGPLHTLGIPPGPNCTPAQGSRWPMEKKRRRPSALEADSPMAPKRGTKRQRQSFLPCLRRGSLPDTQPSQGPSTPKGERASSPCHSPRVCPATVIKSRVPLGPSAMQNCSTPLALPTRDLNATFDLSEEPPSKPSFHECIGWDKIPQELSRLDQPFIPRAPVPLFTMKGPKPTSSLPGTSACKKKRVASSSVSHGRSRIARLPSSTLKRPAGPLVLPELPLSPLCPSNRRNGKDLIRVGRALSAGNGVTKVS
inactive: [1] 0.017 | [2] 0.221 | volasertib -0.046 | saracatinib 0.04 | sotrastaurin 0.106

MPP5 (UniProt Q8N3R9)
inactive: vemurafenib -0.029 | barasertib -0.058 | [2] -0.011 | [3] 0.042 | [4] -0.084 | [5] -0.038 | saracatinib -0.04 | sotrastaurin -0.006

LGALS3BP (UniProt Q08380)
inactive: vemurafenib -0.196 | [1] 0.01 | [2] 0.036 | volasertib 0.044 | [4] 0.168 | [5] 0 | saracatinib 0.219 | sotrastaurin -0.067

MDM2 isoform 11 (UniProt Q00987)
inactive: vemurafenib -0.035 | barasertib -0.238 | [3] -0.03 | [4] 0.024 | [5] -0.038 | sotrastaurin 0.053

KIF26A (UniProt Q9ULI4)
inactive: vemurafenib 0.135 | barasertib 0 | [2] 0.08 | [3] -0.01 | [4] -0.076 | [5] -0.005 | saracatinib -0.067 | sotrastaurin -0.033

LSM11 (UniProt P83369)
UniProt P83369, sequence (P83369 whole entry, looked up): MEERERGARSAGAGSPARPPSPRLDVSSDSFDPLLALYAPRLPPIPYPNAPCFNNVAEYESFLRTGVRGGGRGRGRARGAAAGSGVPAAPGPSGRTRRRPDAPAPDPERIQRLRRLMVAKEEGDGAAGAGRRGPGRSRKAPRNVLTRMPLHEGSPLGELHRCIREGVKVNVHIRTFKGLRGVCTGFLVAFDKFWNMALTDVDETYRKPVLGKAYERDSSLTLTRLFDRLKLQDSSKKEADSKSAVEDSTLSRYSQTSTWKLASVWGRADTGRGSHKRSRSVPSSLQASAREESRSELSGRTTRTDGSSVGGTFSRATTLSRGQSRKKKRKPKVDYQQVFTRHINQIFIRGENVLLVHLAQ
inactive: vemurafenib 0.077 | [2] 0.06 | [4] 0.115 | [5] 0.212 | saracatinib 0.076 | sotrastaurin -0.085

LRRC9 (UniProt Q6ZRR7)
inactive: vemurafenib -0.011 | [2] -0.022 | [4] -0.25 | [5] 0.131 | sotrastaurin 0.01

LRP1 (UniProt Q07954)
inactive: vemurafenib 0.15 | [1] -0.072 | [2] -0.163 | volasertib 0.004 | sotrastaurin -0.043
